From PubChem BioAssay
KCNQ2 enhance: potentiators of rat KCNQ2 potassium channel | O88943 | CHO-K1 KCNQ2, FluxOR thallium flux fluorescence; stronger effect = higher value | B-score at 10 µM | 0.54% of 310,000 active;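 active = fluorescence ratio B-score at least 3 SD of library B-scores, with initial fluorescence B-score within 3 of them, cut at about 5.3 in these data; same plate scores as AID 2156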;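 also: B-score of peak minus minimum over baseline fluorescence ratio after K+ and Tl+ stimulus; positive B-score means potentiation of KCNQ2 with more thallium influx and brighter signal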
KCNQ2 inh: blocks the rat KCNQ2 potassium channel; CHO-K1 KCNQ2, FluxOR thallium flux, 20 min; stronger effect = lower value; B-score at 10 µM; 1.1% of 310,000 active; AID 2156;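 active = fluorescence ratio B-score at most minus 3 library SDs, with starting brightness B-score within 2 library SDs, cut at about -5.5 in these data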
Kir21 confirm: confirmation of mouse Kir2.1 potassium channel inhibitors; shares compounds with KCNQ2 enhance; Kir2.1-expressing cells, FluxOR thallium flux fluorescence; stronger effect = lower value; Tl flux remaining, % of negative control (stronger effect = lower value), % at 10 µM; 41% of 2,300 active; AID 2032;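 active = Primary-screen hit whose thallium flux fell at least 3 control SD below untreated wells in both duplicates, with normal baseline fluorescence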;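 also: 0% = blank wells without stimulus and 100% = stimulated no-compound controls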
HEK293 Tl flux: counter-screen for Kir2.1 inhibitors: effect in parental HEK293 cells; shares compounds with KCNQ2 enhance; FluxOR thallium flux fluorescence; 0% = unstimulated blank wells; FluxOR signal as % of negative control (100 = no effect), % at 10 µM; 19% of 2,300 active; AID 2105;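 active = dye signal at least 3 control SD above or below untreated wells in both duplicates, raw fluorescence within 3, either direction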;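 also: percent is based on the flux ratio of peak minus minimum fluorescence over baseline F0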
* = called active by the depositor. Shown are actives, neighbours in structure and some others; about 1.6% of the full set was active somewhere.

S=c1[nH]c2ccccc2[nH]1 was read as KCNQ2 enhance 0.73 and KCNQ2 inh inactive.
For CN(Cc1c[nH]c2ccccc12)C1CCCCC1 the results were KCNQ2 enhance 0.01 and KCNQ2 inh inactive.
CC(O)(CS(=O)(=O)c1ccccc1)C(=O)Nc1ccc(C(F)(F)F)cc1 (stereo not drawn) was read as KCNQ2 inh inactive.
Screening O=c1cccc2n1CC1CC2CN(Cc2c(F)cccc2Cl)C1 (stereo not drawn) returned KCNQ2 enhance 0.97 and KCNQ2 inh inactive.
Screening N#Cc1ccc(NC(=O)CN2C(=O)NC3(CCCC3)C2=O)cc1Cl returned KCNQ2 enhance 0.65 and KCNQ2 inh inactive.
For O=c1cccc2n1CC1CC2CN(Cc2cccc(Cl)c2Cl)C1 (stereo not drawn) the results were KCNQ2 inh inactive, Kir21 confirm 38%* and HEK293 Tl flux inactive.
